Source: the supplement of paper PMC4466140

Legend:
Assay in all cases: SPOT peptide array binding signal intensity (averaged, normalized) (arbitrary units (background-subtracted, floor 0; scale differs between SH3 domains)); higher = stronger binding of the SH3 domain to the peptide
AgAbp1 = target: AgAbp1
Experimental: (§1)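 GST-tagged SH3 domains from S. cerevisiae (Sc), A. gossypii (Ag), C. albicans (Ca) and S. pombe (Sp) were incubated at 10 ug/ml overnight at 4 C on cellulose SPOT membranes carrying 292 synthetic 15-mer peptides mined from the S. cerevisiae proteome (cysteines replaced by serines). Binding was detected with anti-GST antibody, HRP secondary and chemiluminescence, quantified with Genespotter, and reported as normalized spot intensities averaged over biological replicates.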

AgBbc1 = target: AgBbc1
Experimental: as §1

AgBem1-D1 = target: AgBem1-D1
Experimental: as §1

AgBzz1-D1 = target: AgBzz1-D1
Experimental: as §1

AgBzz1-D2 = target: AgBzz1-D2
Experimental: as §1

AgCyk3 = target: AgCyk3
Experimental: as §1

AgFus1 = target: AgFus1
Experimental: as §1

AgHof1 = target: AgHof1
Experimental: as §1

AgHse1 = target: AgHse1
Experimental: as §1

AgLsb1 = target: AgLsb1
Experimental: as §1

AgLsb4 = target: AgLsb4
Experimental: as §1

AgMyo5 = target: AgMyo5
Experimental: as §1

AgNbp2 = target: AgNbp2
Experimental: as §1

AgRvs167 = target: AgRvs167
Experimental: as §1

AgSho1 = target: AgSho1
Experimental: as §1

AgSla1-D1-D2 = target: AgSla1-D1-D2
Experimental: as §1

AgSla1-D3 = target: AgSla1-D3
Experimental: as §1

CaAbp1-D1 = target: CaAbp1-D1
Experimental: as §1

CaAbp1-D2 = target: CaAbp1-D2
Experimental: as §1

CaBbc1 = target: CaBbc1
Experimental: as §1

CaBem1-D1 = target: CaBem1-D1
Experimental: as §1

CaBzz1-D1 = target: CaBzz1-D1
Experimental: as §1

CaBzz1-D2 = target: CaBzz1-D2
Experimental: as §1

CaCyk3 = target: CaCyk3
Experimental: as §1

CaFus1 = target: CaFus1
Experimental: as §1

CaHof1 = target: CaHof1
Experimental: as §1

CaHse1 = target: CaHse1
Experimental: as §1

CaLsb1 = target: CaLsb1
Experimental: as §1

CaLsb4 = target: CaLsb4
Experimental: as §1

CaMyo5 = target: CaMyo5
Experimental: as §1

CaNbp2 = target: CaNbp2
Experimental: as §1

CaRvs167 = target: CaRvs167
Experimental: as §1

CaRvs167-3 = target: CaRvs167-3
Experimental: as §1

CaSho1 = target: CaSho1
Experimental: as §1

CaSla1-D1-D2 = target: CaSla1-D1-D2
Experimental: as §1

CaSla1-D3 = target: CaSla1-D3
Experimental: as §1

ScAbp1 = target: ScAbp1
Experimental: as §1

ScBbc1 = target: ScBbc1
Experimental: as §1

ScBem1-D1 = target: ScBem1-D1
Experimental: as §1

ScBzz1-D1 = target: ScBzz1-D1
Experimental: as §1

ScBzz1-D2 = target: ScBzz1-D2
Experimental: as §1

ScCyk3 = target: ScCyk3
Experimental: as §1

ScFus1 = target: ScFus1
Experimental: as §1

ScHof1 = target: ScHof1
Experimental: as §1

ScHse1 = target: ScHse1
Experimental: as §1

ScLsb1 = target: ScLsb1
Experimental: as §1

ScLsb2 = target: ScLsb2
Experimental: as §1

ScLsb3 = target: ScLsb3
Experimental: as §1

ScLsb4 = target: ScLsb4
Experimental: as §1

ScMyo3 = target: ScMyo3
Experimental: as §1

ScMyo5 = target: ScMyo5
Experimental: as §1

ScNbp2 = target: ScNbp2
Experimental: as §1

ScPex13 = target: ScPex13
Experimental: as §1

ScRvs167 = target: ScRvs167
Experimental: as §1

ScSho1 = target: ScSho1
Experimental: as §1

ScSla1-D1-D2 = target: ScSla1-D1-D2
Experimental: as §1

ScSla1-D3 = target: ScSla1-D3
Experimental: as §1

SpAbp1-D1 = target: SpAbp1-D1
Experimental: as §1

SpBbc1 = target: SpBbc1
Experimental: as §1

SpBzz1-D1 = target: SpBzz1-D1
Experimental: as §1

SpBzz1-D2 = target: SpBzz1-D2
Experimental: as §1

SpCyk3 = target: SpCyk3
Experimental: as §1

SpHof1 = target: SpHof1
Experimental: as §1

SpHof1-2 = target: SpHof1-2
Experimental: as §1

SpHof1-3 = target: SpHof1-3
Experimental: as §1

SpHse1 = target: SpHse1
Experimental: as §1

SpLsb1 = target: SpLsb1
Experimental: as §1

SpLsb4 = target: SpLsb4
Experimental: as §1

SpMyo1 = target: SpMyo1
Experimental: as §1

SpNbp2 = target: SpNbp2
Experimental: as §1

SpPex13 = target: SpPex13
Experimental: as §1

SpRvs167 = target: SpRvs167
Experimental: as §1

SpSla1-D1-D2 = target: SpSla1-D1-D2
Experimental: as §1

SpSla1-D3 = target: SpSla1-D3
Experimental: as §1

LSKRLPLRFPEHTSS
SPOT peptide array binding signal intensity (AgAbp1): 48 | SPOT peptide array binding signal intensity (AgBbc1): 5.5 | SPOT peptide array binding signal intensity (AgBem1-D1): ≤ 0 | SPOT peptide array binding signal intensity (AgBzz1-D1): 9 | SPOT peptide array binding signal intensity (AgBzz1-D2): 17 | SPOT peptide array binding signal intensity (AgCyk3): ≤ 0 | SPOT peptide array binding signal intensity (AgFus1): 102 | SPOT peptide array binding signal intensity (AgHof1): 67.5 | SPOT peptide array binding signal intensity (AgHse1): 234 | SPOT peptide array binding signal intensity (AgLsb1): 5.5 | SPOT peptide array binding signal intensity (AgLsb4): 53.5 | SPOT peptide array binding signal intensity (AgMyo5): ≤ 0 | SPOT peptide array binding signal intensity (AgNbp2): 10 | SPOT peptide array binding signal intensity (AgRvs167): 1.33 | SPOT peptide array binding signal intensity (AgSho1): 17 | SPOT peptide array binding signal intensity (AgSla1-D1-D2): 2 | SPOT peptide array binding signal intensity (AgSla1-D3): ≤ 0 | SPOT peptide array binding signal intensity (CaAbp1-D1): 462 | SPOT peptide array binding signal intensity (CaAbp1-D2): 220 | SPOT peptide array binding signal intensity (CaBbc1): 27.2 | SPOT peptide array binding signal intensity (CaBem1-D1): 10 | SPOT peptide array binding signal intensity (CaBzz1-D1): 22 | SPOT peptide array binding signal intensity (CaBzz1-D2): 60.8 | SPOT peptide array binding signal intensity (CaCyk3): 4 | SPOT peptide array binding signal intensity (CaFus1): 402 | SPOT peptide array binding signal intensity (CaHof1): 0.75 | SPOT peptide array binding signal intensity (CaHse1): 81 | SPOT peptide array binding signal intensity (CaLsb1): 1 | SPOT peptide array binding signal intensity (CaLsb4): 136 | SPOT peptide array binding signal intensity (CaMyo5): ≤ 0 | SPOT peptide array binding signal intensity (CaNbp2): 63.5 | SPOT peptide array binding signal intensity (CaRvs167): 15.2 | SPOT peptide array binding signal intensity (CaRvs167-3): 15.8 | SPOT peptide array binding signal intensity (CaSho1): 212 | SPOT peptide array binding signal intensity (CaSla1-D1-D2): ≤ 0 | SPOT peptide array binding signal intensity (CaSla1-D3): 1 | SPOT peptide array binding signal intensity (ScAbp1): 63.5 | SPOT peptide array binding signal intensity (ScBbc1): ≤ 0 | SPOT peptide array binding signal intensity (ScBem1-D1): 23.5 | SPOT peptide array binding signal intensity (ScBzz1-D1): 10.5 | SPOT peptide array binding signal intensity (ScBzz1-D2): 17 | SPOT peptide array binding signal intensity (ScCyk3): 61 | SPOT peptide array binding signal intensity (ScFus1): 81 | SPOT peptide array binding signal intensity (ScHof1): 4.25 | SPOT peptide array binding signal intensity (ScHse1): 532 | SPOT peptide array binding signal intensity (ScLsb1): 4 | SPOT peptide array binding signal intensity (ScLsb2): ≤ 0 | SPOT peptide array binding signal intensity (ScLsb3): 492 | SPOT peptide array binding signal intensity (ScLsb4): 10.5 | SPOT peptide array binding signal intensity (ScMyo3): ≤ 0 | SPOT peptide array binding signal intensity (ScMyo5): ≤ 0 | SPOT peptide array binding signal intensity (ScNbp2): 50 | SPOT peptide array binding signal intensity (ScPex13): ≤ 0 | SPOT peptide array binding signal intensity (ScRvs167): 231 | SPOT peptide array binding signal intensity (ScSho1): 952 | SPOT peptide array binding signal intensity (ScSla1-D1-D2): 6 | SPOT peptide array binding signal intensity (ScSla1-D3): 4.75 | SPOT peptide array binding signal intensity (SpAbp1-D1): 228 | SPOT peptide array binding signal intensity (SpBbc1): 1.5 | SPOT peptide array binding signal intensity (SpBzz1-D1): 132

RLPAPPPPPRRGPAP
SPOT peptide array binding signal intensity (CaNbp2): 63.5 | SPOT peptide array binding signal intensity (CaRvs167): 223 | SPOT peptide array binding signal intensity (CaRvs167-3): 9.25 | SPOT peptide array binding signal intensity (CaSho1): 11 | SPOT peptide array binding signal intensity (CaSla1-D1-D2): 2140 | SPOT peptide array binding signal intensity (CaSla1-D3): 20.2 | SPOT peptide array binding signal intensity (ScAbp1): 53 | SPOT peptide array binding signal intensity (ScBbc1): 198 | SPOT peptide array binding signal intensity (ScBem1-D1): 3.5 | SPOT peptide array binding signal intensity (ScBzz1-D1): 222 | SPOT peptide array binding signal intensity (ScBzz1-D2): 47.5 | SPOT peptide array binding signal intensity (ScCyk3): 5 | SPOT peptide array binding signal intensity (ScFus1): ≤ 0 | SPOT peptide array binding signal intensity (ScHof1): 175 | SPOT peptide array binding signal intensity (ScHse1): 173 | SPOT peptide array binding signal intensity (ScLsb1): 27.2 | SPOT peptide array binding signal intensity (ScLsb2): 5.5 | SPOT peptide array binding signal intensity (ScLsb3): 832 | SPOT peptide array binding signal intensity (ScLsb4): 413 | SPOT peptide array binding signal intensity (ScMyo3): 881 | SPOT peptide array binding signal intensity (ScMyo5): 795 | SPOT peptide array binding signal intensity (ScNbp2): 30.5 | SPOT peptide array binding signal intensity (ScPex13): 502 | SPOT peptide array binding signal intensity (ScRvs167): 795 | SPOT peptide array binding signal intensity (ScSho1): 188 | SPOT peptide array binding signal intensity (ScSla1-D1-D2): 3480 | SPOT peptide array binding signal intensity (ScSla1-D3): 3.5 | SPOT peptide array binding signal intensity (SpAbp1-D1): 69 | SPOT peptide array binding signal intensity (SpBbc1): 20 | SPOT peptide array binding signal intensity (SpBzz1-D1): 4030 | SPOT peptide array binding signal intensity (SpBzz1-D2): 64.8 | SPOT peptide array binding signal intensity (SpCyk3): 57 | SPOT peptide array binding signal intensity (SpHof1): 115 | SPOT peptide array binding signal intensity (SpHof1-2): 166 | SPOT peptide array binding signal intensity (SpHof1-3): 1070 | SPOT peptide array binding signal intensity (SpHse1): 2.25 | SPOT peptide array binding signal intensity (SpLsb1): 12.2 | SPOT peptide array binding signal intensity (SpLsb4): 1800 | SPOT peptide array binding signal intensity (SpMyo1): 510 | SPOT peptide array binding signal intensity (SpNbp2): 12 | SPOT peptide array binding signal intensity (SpPex13): ≤ 0 | SPOT peptide array binding signal intensity (SpRvs167): 1170 | SPOT peptide array binding signal intensity (SpSla1-D1-D2): 339 | SPOT peptide array binding signal intensity (SpSla1-D3): ≤ 0
